Inconclusive results are not listed. Activity calls are given as the source filed them. Calls follow the shape of the dose curve; as a rule, active = well fitted curve in the direction sought with a large enough effect in the repeat runs; inconclusive = weak or mixed curves; inactive = no such curve, though single readings can be large; an effect the other way counts as inactive or inconclusive.
Assays:
[1] = qHTS RealTime-Glo MT Cell Viability Assay in HepG2 cells - 40 hour (AID 1224870); also: nearly all actives have a fitted effect of over 50% in size
Procedure, shortened: (§1)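 HepG2 cells mixed with RealTime-Glo MT reagents (NanoLuc plus cell-permeant prosubstrate) were seeded at 600 cells/well, incubated 5 h at 37 C/5% CO2, then pinned with compounds in DMSO; nonlytic luminescence tracked viability during 40 h treatment.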

[2] = A CellTox Green Cytotoxicity Assay to monitor cytotoxicity in HEK293 cells - 40 hour (AID 1224871); also: nearly all actives have a fitted effect of over 45% in size
Procedure, shortened: (§2)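 Seeding of HEK293 cells together with cytotoxicity dye preceded a 5 h incubation at 37 C/5% CO2. Test compounds in DMSO were then added and fluorescence monitored across 40 h.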

[3] = qHTS RealTime-Glo MT Cell Viability Assay in HEK293 cells - 16 hour (AID 1224872); also: nearly all actives have a fitted effect of over 50% in size; also: potency is read from the fitted curve at half-maximal effect; as to activity change, negative = cytotoxicity: top concentration of the series differs between compounds
Procedure, shortened: (§3)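 HEK293 cells seeded with NanoLuc/prosubstrate reagent, rested 5 h at 37 C, then dosed and kept at 37 C up to 40 h. Nonlytic real-time luminescence from viable cells read at 0, 8, 16, 24, 32 and 40 h.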

[4] = qHTS RealTime-Glo MT Cell Viability Assay in HepG2 cells - 8 hour (AID 1224873); also: nearly all actives have a fitted effect of over 55% in size
Procedure, shortened: as §1

[5] = qHTS RealTime-Glo MT Cell Viability Assay in HEK293 cells - 40 hour (AID 1224874); details: RealTime-Glo luminescence; max response: hits give low values; also: nearly all actives have a fitted effect of over 50% in size; also: potency is read from the fitted curve at half-maximal effect
Procedure, shortened: (§4)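 Tox21 screen in HEK293 using RealTime-Glo MT chemistry, with cells and reagent co-dispensed. Luminescence proportional to viable cell number was captured at intervals during 40 h compound exposure at 37 C.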

[6] = A CellTox Green Cytotoxicity Assay to monitor cytotoxicity in HEK293 cells - 24 hour (AID 1224875); also: series mostly up to about 77 µM; nearly all actives have a fitted effect of over 45% in size
Procedure, shortened: as §2

[7] = A CellTox Green Cytotoxicity Assay to monitor cytotoxicity in HepG2 cells - 16 hour (AID 1224876); also: nearly all actives have a fitted effect of over 45% in size
Procedure, shortened: (§5)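 Nonlytic assay: viable cells exclude the dye, so fluorescence scales with cell death. HepG2 at 600 cells/well, compounds added after 5 h, signal read across 40 h.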

[8] = A CellTox Green Cytotoxicity Assay to monitor cytotoxicity in HepG2 cells - 24 hour (AID 1224878); also: nearly all actives have a fitted effect of over 45% in size
Procedure, shortened: as §5

[9] = A CellTox Green Cytotoxicity Assay to monitor cytotoxicity in HepG2 cells - 40 hour (AID 1224879); also: nearly all actives have a fitted effect of over 40% in size
Procedure, shortened: as §5

[10] = qHTS RealTime-Glo MT Cell Viability Assay in HEK293 cells - 0 hour (AID 1224880)
Procedure, shortened: as §4

[11] = A CellTox Green Cytotoxicity Assay to monitor cytotoxicity in HEK293 cells - 32 hour (AID 1224881); also: nearly all actives have a fitted effect of over 40% in size
Procedure, shortened: as §2

[12] = A CellTox Green Cytotoxicity Assay to monitor cytotoxicity in HepG2 cells - 32 hour (AID 1224883); also: nearly all actives have a fitted effect of over 50% in size
Procedure, shortened: as §5

[13] = qHTS RealTime-Glo MT Cell Viability Assay in HepG2 cells - 16 hour (AID 1224885); also: nearly all actives have a fitted effect of over 50% in size
Procedure, shortened: (§6)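 HepG2 cells (600/well) were dispensed with RealTime-Glo reagents, incubated 5 h at 37 °C, then treated with compounds in DMSO for up to 40 h. Nonlytic NanoLuc luminescence reflecting viable cells was read at each stated time point.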

[14] = qHTS RealTime-Glo MT Cell Viability Assay in HEK293 cells - 24 hour (AID 1224886); also: nearly all actives have a fitted effect of over 50% in size; also: potency is read from the fitted curve at half-maximal effect; as to activity change, negative = cytotoxicity: top concentration of the series differs between compounds
Procedure, shortened: as §3

[15] = qHTS RealTime-Glo MT Cell Viability Assay in HEK293 cells - 8 hour (AID 1224887); also: nearly all actives have a fitted effect of over 50% in size; also: potency is read from the fitted curve at half-maximal effect; as to activity change, negative = cytotoxicity: top concentration of the series differs between compounds
Procedure, shortened: as §4

[16] = A CellTox Green Cytotoxicity Assay to monitor cytotoxicity in HEK293 cells - 16 hour (AID 1224888); also: nearly all actives have a fitted effect of over 35% in size
Procedure, shortened: as §2

[17] = qHTS RealTime-Glo MT Cell Viability Assay in HepG2 cells - 0 hour (AID 1224889); also: nearly all actives have a fitted effect of over 50% in size
Procedure, shortened: as §6

[18] = qHTS RealTime-Glo MT Cell Viability Assay in HepG2 cells - 32 hour (AID 1224877); also: nearly all actives have a fitted effect of over 55% in size
Procedure, shortened: as §6

[19] = A CellTox Green Cytotoxicity Assay to monitor cytotoxicity in HepG2 cells - 0 hour (AID 1224882); also: nearly all actives have a fitted effect of over 35% in size
Procedure, shortened: as §5

[20] = A CellTox Green Cytotoxicity Assay to monitor cytotoxicity in HEK293 cells - 8 hour (AID 1224884); also: nearly all actives have a fitted effect of over 35% in size
Procedure, shortened: as §2
% is scaled to controls: 0 for no effect and ±100 for the full control effect.

CNC1CCCN(c2c(F)cc3c(=O)c(C(=O)O)cn(C4CC4)c3c2OC)C1 (stereo not drawn)
inactive: Potency [1] | Potency [2] | Potency [3] | Potency [4] | max response [5] -1.56% | Potency [6] | Potency [7] | Potency [8] | Potency [9] | Potency [10] | Potency [11] | Potency [12] | Potency [13] | Potency [14] | Potency [15] | Potency [16] | Potency [17]

COC(OC)OC
inactive: Potency [1] | Potency [2] | Potency [3] | Potency [4] | max response [5] 11.5% | Potency [6] | Potency [18] | Potency [8] | Potency [9] | Potency [10] | Potency [11] | Potency [19] | Potency [12] | Potency [20] | Potency [13] | Potency [14] | Potency [15] | Potency [16] | Potency [17]

COc1cc(C(C)=O)ccc1OCCCN1CCC(c2noc3cc(F)ccc23)CC1
inactive: Potency [1] | Potency [2] | Potency [4] | Potency [6] | Potency [7] | Potency [10] | Potency [11] | Potency [19] | Potency [13] | Potency [16] | Potency [17]
active: Potency [3] 7.56 µM | Potency [5] 10.7 µM | Potency [14] 9.52 µM | Potency [15] 9.52 µM

CC1=CC[C@@H]2C[C@H]1C2(C)C
inactive: activity change, negative = cytotoxic [1] 1.07% [at 15.8 µM] | cytotoxicity increase [2] 2.52% [at 15.8 µM] | activity change, negative = cytotoxicity [3] 8.54% [at 15.8 µM] | viability change, negative = cytotoxic [4] 0.867% [at 15.8 µM] | max response [5] 1.39% | activity change [6] 2.23% [at 15.8 µM, hits give high values] | cytotoxicity increase [7] -4.53% [at 15.8 µM] | activity change, negative = cytotoxic [18] 2.7% [at 15.8 µM] | cytotoxicity [8] -4.03% [at 15.8 µM] | cytotoxicity increase [9] -3.58% [at 15.8 µM] | activity change, negative = cytotoxicity [10] -16.1% [at 15.8 µM] | cytotoxicity increase [11] 1.12% [at 15.8 µM] | cytotoxicity [19] -3.74% [at 15.8 µM] | activity change, negative = cytotoxic [13] 1.14% [at 15.8 µM] | activity change, negative = cytotoxicity [14] 1.87% [at 15.8 µM] | activity change, negative = cytotoxicity [15] -0.368% [at 15.8 µM] | activity change [16] 1.29% [at 15.8 µM, hits give high values] | activity change, negative = cytotoxicity [17] -1.11% [at 15.8 µM]

C[C@@H]1C[C@H]2[C@@H]3CCC4=CC(=O)C=C[C@]4(C)[C@@]3(F)[C@@H](O)C[C@]2(C)[C@@]1(O)C(=O)COP(=O)(O)O
inactive: Potency [1] | Potency [2] | Potency [3] | Potency [4] | max response [5] -21.2% | Potency [6] | Potency [7] | Potency [9] | Potency [10] | Potency [11] | Potency [19] | Potency [12] | Potency [20] | Potency [13] | Potency [14] | Potency [15] | Potency [16]

O=C(Nc1ccc(C(=O)O)c(O)c1)c1ccccc1
inactive: Potency [1] | Potency [2] | Potency [3] | Potency [4] | max response [5] 8.29% | Potency [6] | Potency [7] | Potency [8] | Potency [9] | Potency [10] | Potency [11] | Potency [19] | Potency [12] | Potency [20] | Potency [13] | Potency [14] | Potency [15] | Potency [16] | Potency [17]

CCN(CC)CCOc1ccccc1C(=O)CCc1ccccc1
inactive: Potency [1] | Potency [2] | Potency [4] | Potency [6] | Potency [7] | Potency [18] | Potency [9] | Potency [10] | Potency [11] | Potency [19] | Potency [12] | Potency [20] | Potency [16] | Potency [17]
active: Potency [3] 10.7 µM | Potency [5] 10.7 µM | Potency [14] 10.7 µM | Potency [15] 10.7 µM

O=C(O)CCC(=O)c1ccc(-c2ccccc2)cc1
inactive: Potency [1] | Potency [2] | Potency [3] | Potency [4] | max response [5] 0.573% | Potency [6] | Potency [7] | Potency [18] | Potency [9] | Potency [10] | Potency [11] | Potency [19] | Potency [12] | Potency [20] | Potency [13] | Potency [14] | Potency [16] | Potency [17]

CC(=O)OCC(C)C
inactive: Potency [1] | Potency [2] | Potency [3] | Potency [4] | max response [5] 1.5% | Potency [6] | Potency [7] | Potency [18] | Potency [8] | Potency [9] | Potency [10] | Potency [11] | Potency [19] | Potency [13] | Potency [14] | Potency [15] | Potency [16] | Potency [17]

O=C(NC(Cc1cc(=O)[nH]c2ccccc12)C(=O)O)c1ccc(Cl)cc1 (stereo not drawn)
inactive: Potency [1] | Potency [2] | Potency [3] | Potency [4] | max response [5] 3.38% | Potency [6] | Potency [7] | Potency [8] | Potency [9] | Potency [10] | Potency [11] | Potency [19] | Potency [12] | Potency [13] | Potency [14] | Potency [15] | Potency [16] | Potency [17]

CCCCCCC(O)CCCCCCCCCCC(=O)OC (stereo not drawn)
inactive: Potency [1] | Potency [2] | Potency [3] | Potency [4] | max response [5] -16.2% | Potency [6] | Potency [7] | Potency [18] | Potency [9] | Potency [10] | Potency [11] | Potency [19] | Potency [12] | Potency [20] | Potency [13] | Potency [14] | Potency [16] | Potency [17]

CC(C)(O)c1coc(S(=O)(=O)NC(=O)Nc2c3c(cc4c2CCC4)CCC3)c1
inactive: Potency [1] | Potency [2] | Potency [3] | Potency [4] | max response [5] 21.1% | Potency [6] | Potency [18] | Potency [10] | Potency [11] | Potency [19] | Potency [20] | Potency [13] | Potency [14] | Potency [15] | Potency [16] | Potency [17]

CC1C(C)(C)C2=C(C(=O)CCC2)C1(C)C (stereo not drawn)
inactive: Potency [1] | Potency [2] | Potency [3] | Potency [4] | max response [5] -12.9% | Potency [6] | Potency [18] | Potency [10] | Potency [19] | Potency [13] | Potency [14] | Potency [16] | Potency [17]

COc1ccc(-n2nc(C(F)F)cc2-c2ccc(S(C)=O)cc2)cc1 (stereo not drawn)
inactive: Potency [1] | Potency [2] | Potency [3] | Potency [4] | max response [5] -24.7% | Potency [6] | Potency [10] | Potency [11] | Potency [20] | Potency [13] | Potency [14] | Potency [15] | Potency [16] | Potency [17]

From PubChem BioAssay (Tox21)
